Activity calls are given as the source filed them. Calls follow the shape of the dose curve; as a rule, active = well fitted inhibition curve with a large enough effect; inconclusive = small, poorly fitted or top-dose-only effect; inactive = no such curve, though single readings can be large or run the other way.
These molecules were tested against Pyruvate kinase (Leishmania mexicana) (UniProt Q27686) (assay: qHTS Validation Assay for Inhibitors of Leishmania Mexicana Pyruvate Kinase (AID 945;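 also: 0% = DMSO only neutral control wells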)). Conditions: purified L. mexicana pyruvate kinase, enzyme activity, E451W mutant enzyme; series mostly up to 57.5 µM; activity change, negative = inhibition: at the top concentration.
Pyruvate kinase (Leishmania mexicana), sequence (Q27686 2-499 E452W): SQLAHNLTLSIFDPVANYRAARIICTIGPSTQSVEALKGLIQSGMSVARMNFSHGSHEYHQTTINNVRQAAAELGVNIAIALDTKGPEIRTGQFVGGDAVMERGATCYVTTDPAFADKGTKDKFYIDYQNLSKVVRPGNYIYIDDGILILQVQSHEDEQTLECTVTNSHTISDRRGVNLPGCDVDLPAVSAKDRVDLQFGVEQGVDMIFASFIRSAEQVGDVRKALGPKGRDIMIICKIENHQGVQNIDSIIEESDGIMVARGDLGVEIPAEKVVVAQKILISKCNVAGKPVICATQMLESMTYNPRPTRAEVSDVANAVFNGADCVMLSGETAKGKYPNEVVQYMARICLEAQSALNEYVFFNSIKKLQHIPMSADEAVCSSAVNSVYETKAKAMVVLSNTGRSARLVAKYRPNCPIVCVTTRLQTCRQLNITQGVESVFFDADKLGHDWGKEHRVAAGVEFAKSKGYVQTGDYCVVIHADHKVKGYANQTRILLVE
Text: NIH Molecular Libraries Screening Centers Network [MLSCN]
NIH Chemical Genomics Center [NCGC]
PI names: Malcom Walkinshaw, Hugh Morgan and Linda Gilmore
University of Edinburgh, Edinburgh, UK
Species of Leishmania are responsible for a wide spectrum of diseases throughout the tropics and subtropics, ranging from self-healing ulcers to highly disfiguring lesions and serious, often lethal visceral diseases, such as kala-azar. In Leishmania spp. it has been shown that both sugar uptake and gluconeogenesis are necessary to synthesize sufficient hexose-phosphate required for the production of glycoconjugates and the intracellular polysaccharide mannan which are essential for both replication and virulence of the parasites. Therefore, most of the enzymes participating in glycolysis and gluconeogenesis are expected to be essential (Naderer et al., 2006). The assay described here targets pyruvate kinase from Leishmania mexicania (LmPYK) that was obtained as a highly purified preparation from the University of Edinburgh (E451W mutant was provided). A 1536 well assay protocol was set up and validated by screening the LOPAC library in triplicate as an eight point concentration-titration series using the qHTS platform developed at the NCGC.
NCGC Assay Protocol Summary:
Three uL of substrate mix (final concentrations, 50 mM imidazole pH 7.2, 50 mM KCl, 7 mM MgCl2, 0.5 mM PEP, 0.1 mM ADP, 0.01% Tween 20, 0.05% BSA) was dispensed into white solid medium binding Greiner 1536 well plates. 23 nL of compound were delivered by a pin tool and 1 uL of enzyme mix (final concentration, 0.2 nM LmPYK, 50 mM imidazole pH 7.2, 0.05% BSA) was added. Plates were covered with stainless steel gasket-lined lids and incubated at room temperature for 1 hour. Two uL of detection and kinase stop mix (PKLight, Lonza) was added, and luminescence read by a ViewLux (Perkin Elmer) at 2 second exposure/plate using 2x binning. Controls on each plate were as follows: column 1, sixteen-point titration (1:2 dilutions) in duplicate the LmPK activator LOPAC-C8145 beginning at 57 uM final concentration; column 2, sixteen-point titration (1:2 dilutions) in duplicate activator LOPAC-S4063 beginning at 57 uM final concentration; column 3, column 4 DMSO only. Data were normalized to the neutral control (column 3).

Activity change, negative = inhibition, inactive:
C=C(C)[C@@H]1CC=C(C(=O)O)CC1 -13.7%
N=c1ccn2c(n1)O[C@@H]1[C@@H](O)[C@H](CO)O[C@H]12 -2.97%
CCCCC[C@H](CC(=O)NO)C(=O)N[C@@H](C(=O)N1CCC[C@H]1CO)C(C)C 164%
NC(=O)C1=CN([C@@H]2O[C@@H](COP(=O)(O)OP(=O)(O)OC[C@@H]3O[C@H](n4cnc5c(N)ncnc54)[C@@H](OP(=O)(O)O)[C@@H]3O)[C@H](O)[C@@H]2O)C=CC1 7.44%
CC(C)C[C@H]1C(=O)N2CCC[C@@H]2[C@]2(O)O[C@](NC(=O)[C@H]3C=C4c5cccc6[nH]c(Br)c(c56)C[C@H]4N(C)C3)(C(C)C)C(=O)N12 1.4%
O=C(O)CC[C@@H](NC(=O)c1ccccc1C(=O)O)C(=O)O 5.6%
CSC(N)=NCCC[C@@H](N)C(=O)O 3.63%
CC[C@@H](CO)Nc1nc(NCc2ccccc2)c2ncn(C(C)C)c2n1 -7.94%
C#C[C@H](N)CCC(=O)O 5.27%
NC[C@H](O)C1CCCCCCC1 -8.58%
C[C@@H]1C[C@@H]2[C@H]3CCC4=CC(=O)C=C[C@]4(C)[C@]3(Cl)[C@@H](O)C[C@@]2(C)[C@@]1(O)C(=O)CO -9.65%
CCCCC/C=C\C[C@H](O)/C=C\c1cccc(C[C@H](O)CCCCO)n1 -11.4%
Nc1ncnc2c1nc(Br)n2[C@@H]1O[C@H]2COP(=O)(O)O[C@@H]2[C@H]1O 5.8%
O=C1OC(=O)[C@@H]2[C@@H]1[C@@H]1CC[C@H]2O1 1.65%
Nc1nc(Nc2ccccc2)nc2c1ncn2[C@@H]1O[C@@H](CO)[C@H](O)[C@@H]1O -4.23%
C[C@@]12C(=O)OC(=O)[C@@]1(C)[C@H]1CC[C@@H]2O1 -10.5%
NC(=S)NCCC[C@@H](N)C(=O)O 7.84%
CN[C@]1(C)[C@@H]2CC[C@@H](C2)C1(C)C -13.3%
OC[C@@H]1NC[C@@H](O)[C@H]1O 8.14%
OC[C@@H]1O[C@H](O)[C@@H](Cl)[C@H](O)[C@@H]1O 8.06%
C[C@@H](CN1CCC(Cc2ccccc2)CC1)[C@H](O)c1ccc(O)cc1 -5.41%
Cc1cccc(C)c1OC[C@@H](N)C(C)C -4.67%
C=C/C(C)=C/[C@]1(C)SC(=O)C(C)=C1O 4.62%
O=C1O/C(=C\Br)CC[C@@H]1c1cccc2ccccc12 13.2%
CSc1nc(N)c2ncn([C@@H]3O[C@@H](COP(=O)(O)OP(=O)(O)OP(=O)(O)O)[C@@H](O)[C@H]3O)c2n1 -12.7%
O=c1ccn([C@@H]2O[C@@H](COP(=O)(O)OP(=O)(O)O)[C@H](O)[C@@H]2O)c(=O)[nH]1 6.77%
CC1=C(C(=O)O)N2C(=O)[C@@H](NC(=O)[C@@H](N)C3=CCC=CC3)[C@@H]2SC1 25.8%
N[C@H](CCCC(=O)O)C(=O)O 4.54%
CNC(=O)[C@@H]1O[C@@H](n2cnc3c(NCc4ccc(N)cc4)ncnc32)[C@@H](O)[C@H]1O 5.48%
NC(=O)c1ncn([C@@H]2O[C@@H](CO)[C@@H](O)[C@H]2O)c1O -6.89%
Nc1nc(SCc2ccc([N+](=O)[O-])cc2)c2ncn([C@@H]3O[C@@H](CO)[C@@H](O)[C@H]3O)c2n1 -6.98%
Oc1ccc([C@@H]2CNCCc3c2cc(O)c(O)c3Cl)cc1 -10.5%
OC[C@@H]1O[C@@H](n2cnc3c(N[C@@H]4C[C@@H]5CC[C@H]4C5)ncnc32)[C@@H](O)[C@H]1O 5.29%
CN[C@@H](CC(C)C)C(=O)N[C@@H]1C(=O)N[C@H](CC(N)=O)C(=O)N[C@H]2C(=O)N[C@H]3C(=O)N[C@H](C(=O)N[C@H](C(=O)O)c4cc(O)cc(O)c4-c4cc3ccc4O)[C@H](O)c3ccc(c(Cl)c3)Oc3cc2cc(c3O[C@@H]2O[C@@H](CO)[C@@H](O)[C@@H](O)[C@H]2O[C@H]2C[C@](C)(N)[C@H](O)[C@H](C)O2)Oc2ccc(cc2Cl)[C@@H]1O -4.57%
C[C@@H](COc1ccc(/C=C\c2ccccc2)cc1)[N+](C)(C)C -12.3%
Nc1ccc(CCNc2ncnc3c2ncn3[C@@H]2O[C@@H](CO)[C@H](O)[C@@H]2O)cc1 2.34%
Nc1ncnc2c1nc(Sc1ccc(Cl)cc1)n2[C@@H]1O[C@H]2COP(=O)(O)O[C@@H]2[C@H]1O 2.61%
OC[C@@H]1O[C@@H](n2cnc3c(NC4CCCCC4)ncnc32)[C@@H](O)[C@H]1O -7.35%

outcome, inactive:
CC[C@H]1C(=O)OC[C@H]1Cc1cncn1C
COC(=O)[C@H]1[C@H]2C[C@H]3c4[nH]c5ccccc5c4CCN3C[C@@H]2CC[C@@H]1O

Reference: PubChem BioAssay (NCATS)
